Data on 40 compounds can be found in PubChem BioAssay (EPA / NIEHS).

Molecules are shown by their SMILES. Activity calls are given as the source filed them. Rule for the calls: active = hit-call score of the fitted dose curve at least 0.9, where 1 is the maximum; inactive = score below 0.9.

A short description of this experiment: APR_HepG2_P-H2AX_1hr: Apredica 1-hour HepG2 Assay for H2AX Phosphorylation (AID 2282673). The following applies: high-content imaging, actives raise or lower the signal. Here is the method:
APR_HepG2_1hr is a cell-based, multiplexed-readout assay that uses HepG2, a human liver cell line, with measurements taken at 1 hour after chemical dosing in a 384-well plate.APR_HepG2_P-H2AX_1hr is one of 10 assay component(s) measured or calculated from the APR_HepG2_1hr assay. It is designed to make measurements of dna content, a form of viability reporter, as detected with fluorescence intensity signals by HCS Fluorescent Imaging technology.Data from the assay component APR_HepG2_P-H2AX_1hr was analyzed into 1 assay endpoint. This assay endpoint, APR_HepG2_P-H2AX_1hr, was analyzed with bidirectional fitting relative to DMSO as the negative control and baseline of activity. Using a type of viability reporter, measures of protein for gain or loss-of-signal activity can be used to understand the signaling at the pathway-level as they relate to the gene . Furthermore, this assay endpoint can be referred to as a primary readout, because this assay has produced multiple assay endpoints where this one serves a signaling function. To generalize the intended target to other relatable targets, this assay endpoint is annotated to the dna binding intended target family, where the subfamily is cellular response to DNA damage stimulus.
Cells were treated with dimethyl sulfoxide (DMSO) as a solvent control at a final concentration of 0.5% v/v or with compounds in DMSO with a resulting final DMSO concentration of 0.5% v/v. Compound treatment was done at concentrations of 0.39, 0.78, 1.56, 3.12, 6.24, 12.5, 25, 50, 100, and 200 uM in duplicate on each plate. Cells were treated with compounds for 1, 24, or 72 hr. Carbonyl […] m-chloro-phenylhydrazone (CCCP) and taxol were used as positive controls for mitochondrial function and cytoskeletal stability, respectively; DMSO served as the negative control for this experiment. Cells were fixed by the direct addition of 50 uL formaldehyde in Hank's Balanced Salt Solution (HBSS) to a final concentration of 3.7%. After incubation in the fixation medium for 30 min at room temperature (293-298 K), cells were rinsed twice with HBSS and treated with cell permeabilization buffer (16 uL of 0.5% Triton X-100) for 10 min at room temperature (293-298 K) before labeling. For mitochondrial membrane potential and mitochondrial measurements, pre-fixed cells were incubated with 50 uL of MitoTracker Red CMXRos (Invitrogen) at a concentration of 250 nM for 30 min before fixation. In the remaining cases, post-fixed cells were labeled by incubation with a multiplexed mixture of primary antibodies in HBSS for 60 min at room temperature (293-298 K) to detect immunoreactivity of c-Jun (1:500), phospho-histone H3 (1:100), phospho-histone H2A.x (1:200), p53 (1:400), alpha-tubulin (1:200) and Hoechst 33342 (2 ug/mL). Cells were labeled for multiplexed imaging on two separate plates: a) Hoechst 33342, MitoTracker Red, phospho-histone H3, and alpha-tubulin, and b) Hoechst 33342, phospho-histone H2A.x, and c-Jun. A final rinse with HBSS (50 uL) was performed before analysis. The primary and secondary antibodies for the proteins were phospho-histone H3 (rabbit anti-phospho-histone H3 and FITC-donkey anti-rabbit IgG), phospho-histone H2A.x (mouse anti-phospho-histone H2A.x and FITC-donkey anti-mouse IgG), c-Jun (rabbit anti-phospho-c-Jun and Cy3-donkey anti-rabbit IgG), p53 (sheep anti-p53 and Cy5-donkey anti-sheep IgG), alpha-tubulin (mouse anti-alpha-tubulin and Cy5-donkey anti-mouse IgG). These antibodies are available as the CellCiphr HepG2 assay kit (Millipore).Digital images of each well were captured using a Cellomics ArrayScan VTI (Thermo Scientific Cellomics) (0.8 NA objective, 0.63x optical coupler, and XF-93 filter set) at 20x magnification. The images were acquired using the autofocus feature of the ArrayScan instrument, which entails the following steps. First, the camera focuses on channel 1 (Hoechst 33342), where nuclei are identified. Second, a Z offset of 1 um is used for capturing mitochondria (MitoTracker Red). […]
For the compound `OCCOc1ccccc1`, the compound was called inactive.
Regarding `COC(=O)c1ccccc1CS(=O)(=O)NC(=O)Nc1nc(OC)cc(OC)n1`, the result was inactive.
Still for that read-out and setting: under `CN1CSC(=S)N(C)C1` stands “inactive”.
The same measure, in the same setting: then `O=C(O)COc1ccc(Cl)cc1Cl`, with “inactive”; and `CC(C)(C)C(O)/C(=C\c1ccc(Cl)cc1Cl)n1cncn1` (stereo not given), with “inactive”; and `[2H]C1([2H])[n+]2ccccc2-c2cccc[n+]2C1([2H])[2H]`, with “inactive”.
The AC50 is the concentration giving half of the maximal activity seen. For the compound `Oc1ccc(Cl)cc1Cc1ccccc1`, the AC50 was 110 µM (active).
As to `COc1cc(OC)nc(NC(=O)NS(=O)(=O)c2cc(NC=O)ccc2C(=O)N(C)C)n1`, the compound was classed as inactive.
On the same count and under the same terms, then `N#CN`, with “inactive”.
The same measure, in the same setting: under `Cc1cc(C)nc(NC(=O)NS(=O)(=O)c2ccccc2C(=O)OC2COC2)n1` stands “inactive”; under `ClC1C(Cl)C(Cl)C(Cl)C(Cl)C1Cl` (stereo not given), “inactive”; under `O=S1OCC2C(CO1)C1(Cl)C(Cl)=C(Cl)C2(Cl)C1(Cl)Cl` (stereo not given), “inactive”.
On the same count and under the same terms, under `CCCN(CCC)c1c([N+](=O)[O-])cc(C(F)(F)F)cc1[N+](=O)[O-]` stands “inactive”.
As for `CCOC1Oc2ccc(OS(C)(=O)=O)cc2C1(C)C` (stereo not given), the call was inactive.
As to `O=C1c2ccccc2C(=O)N1SC(Cl)(Cl)Cl`, the compound was called inactive.
Same read-out and setting: then `CCc1ccc(C(=O)NN(C(=O)c2cc(C)cc(C)c2)C(C)(C)C)cc1`, with “inactive”; and `Clc1ccccc1-c1nnc(-c2ccccc2Cl)nn1`, with “inactive”.
Still for that read-out and setting: under `CCOc1nc(NC)nc(NC(=O)NS(=O)(=O)c2ccccc2C(=O)OC)n1` stands “inactive”.
For the compound `Oc1cc(Cl)ccc1Oc1ccc(Cl)cc1Cl`, the AC50 was 99.8 µM (active).
Consider `C#CCN1C(=O)COc2cc(F)c(N3C(=O)C4=C(CCCC4)C3=O)cc21`, for which the compound was called inactive.
As to `COC(=O)c1ccccc1S(=O)(=O)NC(=O)N(C)c1nc(C)nc(OC)n1`, the compound was called inactive.
On to `O=C(O)C(F)(F)C(F)(F)C(F)(F)C(F)(F)C(F)(F)C(F)(F)C(F)(F)F`, for which the outcome was inactive.
For the compound `CC1(C)C(C=C(Cl)Cl)C1C(=O)OC(C#N)c1ccc(F)c(Oc2ccccc2)c1` (stereo not given), the compound was classed as inactive.
On the same count and under the same terms, under `CCC(C)(C)C(=O)OC1=C(c2ccc(Cl)cc2Cl)C(=O)OC12CCCCC2` stands “inactive”; under `O=[N+]([O-])/N=C1\NCCN1Cc1ccc(Cl)nc1`, “inactive”; under `CC(C)N(C(=O)COc1nnc(C(F)(F)F)s1)c1ccc(F)cc1`, “inactive”.
Same read-out and setting: under `COP(=S)(OC)Oc1ccc(SC)c(C)c1` stands “inactive”; under `CNC(=O)Oc1ccccc1OC(C)C`, “inactive”.
On the same count and under the same terms, then `COC(=O)c1ccccc1S(=O)(=O)NC(=O)Nc1nc(C)nc(OC)n1`, with “inactive”; and `CC1(c2ccc(Oc3ccccc3)cc2)OC(=O)N(Nc2ccccc2)C1=O` (stereo not given), with “inactive”; and `CCC(C)(NC(=O)c1cc(Cl)c(C)c(Cl)c1)C(=O)CCl` (stereo not given), with “inactive”.
Consider `CC(C)OC(=O)Nc1cccc(Cl)c1`, for which the result was inactive.
Same read-out and setting: under `C[C@H]1[C@H](c2ccc(Cl)cc2)SC(=O)N1C(=O)NC1CCCCC1` stands “inactive”; under `O=C(NC(=O)c1c(F)cccc1F)Nc1ccc(OC(F)(F)C(F)OC(F)(F)F)c(Cl)c1` (stereo not given), “inactive”.
Same read-out and setting: under `COc1nn(CSP(=S)(OC)OC)c(=O)s1` stands “inactive”.
As to `O=C(O)CCCOc1ccc(Cl)cc1Cl`, the call was inactive.
For the compound `O=[N+]([O-])c1c(Cl)c(Cl)c(Cl)c(Cl)c1Cl`, the outcome was inactive.
`COP(=S)(OC)Oc1ccc([N+](=O)[O-])cc1`: the outcome was inactive.
On the same count and under the same terms, then `CCN(CC)C(=O)SCc1ccc(Cl)cc1`, with “inactive”; and `CNC(=O)/C=C(\C)OP(=O)(OC)OC`, with “inactive”.
